# Assay results: PubChem BioAssay AID2100 (National Center for Advancing Translational Sciences (NCATS), 2009)
# Screen size: about 300,000 compounds; about 1,200 (0.4%) were called active. Roughly 3% stayed inconclusive and do not appear here. Many of the other results were omitted from the sample, so actives are more common in it than they were. A number with no mark means an inactive call. The call rests on the fitted dose curve; in most records, active means well fitted inhibition curve with a large enough effect; inconclusive means small, poorly fitted or top-dose-only effect, or another doubt; inactive means no such curve, though single readings can be large or run the other way.
# Molecular target: Lysosomal alpha-glucosidase (Homo sapiens) (UniProt P10253)
# Experiment: qHTS Assay for Inhibitors and Activators of Human alpha-Glucosidase Cleavage of Glycogen;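 further: the screen sought inhibitors and activators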;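 on activity change, negative = inhibition: 0% = full enzyme reaction and -100% = no-enzyme basal signal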
# Conditions: recombinant GAA, glycogen substrate, Amplex Red glucose oxidase fluorescence; series mostly up to 76.3 µM; activity change, negative = inhibition: at the top concentration
# Procedure, shortened: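 qHTS, 1536-well; enzyme 4 nM final; cpd up to 77 uM; substrate bovine liver glycogen 30 ug; 50 mM citrate/phosphate pH 5.0, 0.01% Tween-20; 37 C, 40 min; Amplex Red detection 45 min RT; Hill fit → AC50.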
# Potency means the concentration at half of the fitted maximal effect.
SMILES,"activity change, negative = inhibition",Potency
Cc1c(C(=O)N2CCCC2)oc2c1-c1nn(CC(=O)NCc3ccc(OC(C)C)cc3)cc1CC2,-1.91%,–
CC1=CC(C)(C)N(C(=O)CSc2nnc(-c3ccccc3)o2)c2ccc(C)cc21,-4.74% [at 76.4 µM],–
Cc1cccc(OCCSc2nc3ccccc3n2CC(=O)N2CCCCC2)c1C,12%,–
COc1ccc(S(=O)(=O)Nc2cc3c(C(=O)OC(C)C)c(C)oc3c3ccccc23)cc1,11.4%,–
CCOc1ccc(-n2c(O)c(/C=N/c3ccnn3Cc3ccncc3)c3ccccc3c2=O)cc1,11.4% [at 76.4 µM],–
O=C(CSCc1cnn(-c2ccccc2)c1-n1cccc1)NCc1ccccc1Br,-1.5%,–
O=c1[nH]c(=S)[nH]c2[nH]c(=S)[nH]c12,–,39.8 µM (active)
Cc1ccc(CCNC(=O)C2CCN(c3nnc(-n4cccc4CNc4ccc(C)cc4)s3)CC2)cc1,-6.93%,–
COc1ccccc1NC(=O)Cn1cnc2ccc(S(=O)(=O)N3CCC(C)CC3)cc2c1=O,7.07%,–
Cn1sc(NC(=O)c2ccccc2)nc1=O,8.91% [at 76.4 µM],–
O=[N+]([O-])c1ccc(N(CCO)Cc2ccccc2)c([N+](=O)[O-])c1,–,10 µM (active)
N#CCCn1ncc2ccccc21,1.77% [at 76.4 µM],–
N#C/C=C\Oc1ccc(Cl)cc1N,–,9.92 µM (active)
Cc1ccccc1-c1nc(CS(=O)(=O)CC(=O)Nc2cc(Cl)cc(Cl)c2)c(C)o1,-7.14%,–
COc1ccc(-c2cc(C(F)(F)F)nc(SCC(=O)N(C)Cc3ccccc3)n2)cc1OC,7.48%,–
O=C(O)C1CCN(c2ccc([N+](=O)[O-])cc2[N+](=O)[O-])CC1,0.683% [at 76.4 µM],–
CCOC(=O)c1c(NC(=S)NC)sc2c1CCCC2,-1.18% [at 76.4 µM],–
Cc1ccc(/C=N/NC(=O)CSc2nc3ccccc3o2)cc1,-4.49% [at 76.4 µM],–
COc1ccc2c(Sc3ccc(C)cc3)c(C(=O)NC(C)c3ccccc3)[nH]c2c1 (stereo unspecified),-10.9%,–
Cc1oc(-c2ccccc2)nc1Cn1c(SCc2cccc(C(F)(F)F)c2)nc2cccnc21,-9.3%,–
COc1ccc(S(=O)(=O)c2cn(C)c3cc(N4CCCCC4)c(F)cc3c2=O)cc1,-7.63%,–

SMILES,"activity change, negative = inhibition",Potency
CCOC(=O)c1c(NC(=O)/C(C#N)=C/c2ccccc2)sc2c1CCC2,0.505%,–
Cc1ccc(S(=O)(=O)Nc2ccccc2CNc2c(C)n(C)n(-c3ccccc3)c2=O)cc1,–,28.2 µM (active)
O=C(O)c1ccccc1C(=O)Nc1ccccc1[N+](=O)[O-],-5.21% [at 76.4 µM],–
COc1ccc(-c2cc(=O)c3c(O)cc(O[C@@H]4O[C@H](CO[C@@H]5O[C@@H](C)[C@H](O)[C@@H](O)[C@H]5O)[C@@H](O)[C@H](O)[C@H]4O)cc3o2)cc1O,9.26%,–
COc1ccc(N2CCN(S(=O)(=O)c3ccc4c(c3)NC(=O)C(C)C(=O)N4)CC2)cc1 (stereo unspecified),7.77%,–
COC(=O)c1cc(S(=O)(=O)N2CCN(c3cc(Cl)ccc3C)CC2)c[nH]1,5.27%,–
CCOc1ccc(N(Cc2ccccc2)C(=O)c2nc(S(C)(=O)=O)ncc2Cl)cc1,13.6%,–
CCOC(=O)C(=CNNc1ccsc1C(=O)OC)C(=O)OCC,–,14 µM (active)
CC1=C(C(=O)OCC2CCCCC2)C(c2c(F)cccc2Cl)CC(=O)N1 (stereo unspecified),14.2%,–
O=C1CC(=O)Nc2cc(S(=O)(=O)N3CCN(c4cccc(C(F)(F)F)c4)CC3)ccc2N1,-10.2% [at 76.4 µM],–
Cc1ccccc1CNC(=O)CCCn1nc(C)c2sc3ccccc3c2c1=O,-10.6%,–
COc1ccc(NC(=O)N2CCC(Cc3ccccc3)CC2)cc1,17.3% [at 76.4 µM],–
CC(C)Cn1c(=O)c2ccccc2n2c(CCC(=O)N3CCN(c4cccc(Cl)c4)CC3)nnc12,11.2%,–
COc1c(O)cc2oc(-c3ccc(O)c(O)c3)cc(=O)c2c1O,–,10 µM (active)
S=C(NCCc1ccccc1)N1CCCCC1,4.13% [at 76.4 µM],–
COc1ccc(-c2noc(CSc3nc4ccc(C)cc4[nH]3)n2)cc1,-11%,–
COc1ccccc1CNc1ccc(-c2nc(-c3ccccc3C)no2)cc1[N+](=O)[O-],-14.1%,–
CCc1ccc(NC(=O)C2CCCN2S(=O)(=O)c2ccc3nc(-c4ccccc4)[nH]c3c2)cc1 (stereo unspecified),-14.4%,–
CCOC(=O)COc1cc(O)c2c(=O)cc(-c3ccccc3)oc2c1,-11.3% [at 76.4 µM],–
C=CCNc1scc(-c2ccccc2)[n+]1CC=C,5.77% [at 76.4 µM],–
CCCS(=O)(=O)c1c(Nc2ccccc2C)sc(C(=O)c2ccccc2)c1N,-9.74%,–

SMILES,"activity change, negative = inhibition",Potency
O=C(Nc1ccccc1)Nc1ccc(C(F)(F)F)cn1,5.88% [at 76.4 µM],–
COc1ccc2c(c1)Cc1sc(NC(=O)c3ccccc3Br)nc1-2,-9.29%,–
CCOc1ccc(N(CC)S(=O)(=O)N2CCCC(C(=O)NCc3ccc(SC)cc3)C2)cc1 (stereo unspecified),11.1%,–
CCc1nnc(SCc2c(F)cccc2Cl)c2cc3sccc3n12,8.52%,–
COc1ccccc1CNC(=O)c1ccc(NC(=O)N2CC(C)Sc3ccccc32)cc1 (stereo unspecified),-7.96%,–
CCc1ccc(NC(=O)Cn2c(=O)n(CCC(=O)NCc3ccc4c(c3)OCO4)c(=O)c3ccccc32)cc1,12.6%,–
Cc1cc(Nc2ccccc2)n(C(=O)c2ccc(N)cc2)n1,-16% [at 76.4 µM],–
CCCOc1cccc(C(=O)Nc2cccc(NC(=O)c3ccc(C(C)(C)C)cc3)c2)c1,-11.6%,–
O=C(Nc1cc(N2CCOCC2)ncn1)NC1(C(F)(F)F)Oc2ccc(Cl)cc2O1 (stereo unspecified),–,11.1 µM (active)
COc1cc(OC)cc(C(=O)Nc2cc3nn(-c4ccccc4)nc3cc2Cl)c1,0.391%,–
CCn1c2ccccc2c2cc(NC(=O)CNC)ccc21,-2.67% [at 76.4 µM],–
Oc1ccc(N2CCN(C(=S)NCc3ccccc3)CC2)cc1,–,3.16 µM (active)
Cc1c(CC(=O)N2CCN(C(=O)C3COc4ccccc4O3)CC2)c(=O)oc2c(O)c(O)ccc12 (stereo unspecified),–,6.31 µM (active)
Cc1cc2cc3c(N)[nH]nc3nc2cc1C,–,8.91 µM (active)
CCS(=O)(=O)N1CCc2cc(C(=O)NCc3ccc(OC)cc3)ccc21,14.8%,–
CCN(CC)S(=O)(=O)c1cc([N+](=O)[O-])ccc1NNC(=O)Nc1ccccc1,–,28.2 µM (active)
Cc1cccc(NC(=O)N2CCC(CN3CCc4ccccc4C3)CC2)c1C,9.41%,–
CCOc1ccc(-n2c(O)c(/C=N/Nc3nc(C)cc(C)n3)c3ccccc3c2=O)cc1,6.76% [at 76.4 µM],–
CC1=C(C(=O)OCc2ccc(C)cc2)C(c2ccccc2Cl)CC(=O)N1 (stereo unspecified),8.08%,–
